# Tau fibril ThT – tau fibrillization inhibition (ThT binding) | P10636 | recombinant tau K18 P301L, heparin-induced fibrillization, ThT fluorescence | Potency, µM (highest dose often 57.4 µM), without a hit: at the top dose activity, negative = inhibition, most hits filed as inhibitors | 270,000 tested, 2.1% active; further: nearly all actives have a fitted effect of over 55% in size
# Target sequence (P10636 561-689 P618L limits assumed): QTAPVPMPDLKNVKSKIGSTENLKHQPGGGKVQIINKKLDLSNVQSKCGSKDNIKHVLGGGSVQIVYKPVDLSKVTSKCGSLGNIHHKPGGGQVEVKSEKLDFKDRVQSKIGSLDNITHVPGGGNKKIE
#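 In this qHTS, human K18 P301L tau is incubated with compound and heparin for 6 hr at 37 C, and Thioflavin T fluorescence then reports fibril load.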
# Tau fluor counter – counter-screen for tau fibril formation inhibitors; tau K18 P301L (four-repeat tau fragment) Alexa594 fluorescence, heparin fibrillization; Potency, µM (doses to about 57.7 µM), for inactives: at the highest dose activity change, negative = decrease; 280,000 tested, 0.93% active; further: nearly all actives have a fitted effect of over 55% in size
#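 Human K18 P301L tau (15 uM unlabeled plus 0.24 uM Alexa 594-labeled, final) in 100 mM sodium acetate pH 7 was mixed with compound and 20 uM heparin and incubated 6 hr at 37 C.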
# Luc counter – blocks Kinase-Glo luciferase, a counter-screen artifact | Q27757 | Kinase-Glo luciferase, ATP luminescence, 8 min | Potency, µM (highest dose often 38.3 µM), for inactives: top-dose activity change, negative = inhibition, hits mostly inhibitors | 200,000 tested, 0.28% active | AID 1379; further: nearly all actives have a fitted effect of over 60% in size
#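 Compounds were added to a substrate mix at pH 7.2 (50 mM imidazole, 10 uM ATP, within the enzyme's linear range), followed by Kinase-Glo detection reagent; luminescence was measured after 8 minutes at ambient temperature.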
# NPSR antagonist – neuropeptide S receptor (human) antagonism, cAMP; 220,000 tested, 1% active; CHO-NPSR cells, cAMP TR-FRET, antagonist mode; AID 1461; Q6W5P4; Potency, µM (titrated, usually from 38.3 µM), inactives show at the highest dose activity change, negative = inhibition, hits mostly inhibitors; further: nearly all actives have a fitted effect of over 50% in size
# Target sequence (Q6W5P4 whole entry, looked up): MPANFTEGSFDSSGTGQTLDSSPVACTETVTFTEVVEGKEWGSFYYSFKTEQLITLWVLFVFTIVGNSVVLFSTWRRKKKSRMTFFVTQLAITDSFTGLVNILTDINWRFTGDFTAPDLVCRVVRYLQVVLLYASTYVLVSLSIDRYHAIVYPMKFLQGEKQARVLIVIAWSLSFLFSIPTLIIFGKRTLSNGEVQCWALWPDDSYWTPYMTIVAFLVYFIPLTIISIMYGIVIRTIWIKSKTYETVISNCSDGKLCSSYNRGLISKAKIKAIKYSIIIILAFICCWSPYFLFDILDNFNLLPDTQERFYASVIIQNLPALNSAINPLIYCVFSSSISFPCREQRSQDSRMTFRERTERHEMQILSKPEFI
# Tau fibril FP – blocks human tau fibril formation measured by polarization; P10636; K18 P301L tau heparin fibrillization, Alexa594 FP, 6 h; Potency, µM (doses to about 57.7 µM), for inactives: top-dose activity, negative = inhibition, actives largely listed as inhibitors; 280,000 tested, 0.39% active; AID 1468; further: nearly all actives have a fitted effect of over 55% in size
#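 Read-out: fluorescence polarization of Alexa 594-labeled tau (0.24 uM), 555 nm excitation, 632 nm emission. Mixtures held 15 uM unlabeled K18 P301L, compound and 20 uM heparin, pH 7 acetate buffer, incubated 6 hr at 37 C.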
# The depositor's hits bear a star; ? = inconclusive; nt = not tested or not shown; ! = not active in a repeat; [ ] = another dose, or the depositor's remark. Most compounds without a hit are left out; they make up all but 3.3% or so of the library. The call rests on the fitted dose curve; in most records, active means well fitted curve in the direction sought with a large enough effect; inconclusive means small, poorly fitted or top-dose-only effect, or another doubt; inactive means no such curve, though single readings can be large; an effect the other way counts as inactive or inconclusive. On the % scale 0 is the no-effect control and ±100 the full control effect; potency means the concentration at half of the fitted maximal effect.
SMILES,Tau fibril ThT,Tau fluor counter,Luc counter,NPSR antagonist,Tau fibril FP
Nc1ccc(/C=C/c2ccc3ncccc3c2)cc1,6.3µM*,-29%,nt,-25%,-6%
COc1ccccc1NC(=O)c1c(Nc2ccccc2F)sc(C(=O)Nc2cccc(Cl)c2)c1N,-11%,?,4%,-27%,?
Cc1cc2c(n1-c1ccc(C(=O)NCc3ccccc3Cl)cc1)CCCC2,?,-17%,nt,nt,?
Cc1ccc(C(=O)NCCSc2c[nH]c3ccccc23)cc1C,?,16µM*[quencher],nt,nt,6%
Cc1nc(Nc2ccc(C(=O)O)cc2)sc1-c1ccccc1,-1%,-7%,1%,-29%,0%
N#C/C(=N\Nc1cccc(C(F)(F)F)c1)C(=O)c1ccsc1,14µM*,?,nt,?,15%
Cc1ccc(NC(=O)C2CCCN2S(=O)(=O)c2cccc3nsnc23)c(Br)c1 (stereo not drawn),-6%,-17%,nt,nt,0%
CC(=O)Oc1ccc(-c2csc(Nc3ccc(S(N)(=O)=O)cc3)n2)cc1,0%,12%[2.34 µM],-3%,-1%,11%[2.34 µM]
Brc1ccc(/C=N/Nc2ccccc2)cc1,?,20µM*[quencher],-4%,-8%,11%
CC1CCCN(C(=S)Nc2ccc(Nc3ccccc3)cc2)C1 (stereo not drawn),?,13µM*[quencher],2%,16%,?
O=C(CCS(=O)(=O)c1ccc(Br)s1)Nc1cc(C(F)(F)F)cc(C(F)(F)F)c1,-11%,?,nt,nt,20µM*
Oc1cccc(/C=N/Nc2cccc3cccnc23)c1,14µM*,16µM*[quencher],-16%,19%,?
CSc1ncc2c(n1)-c1ccccc1N(Cc1ccc(F)cc1)S2(=O)=O,-8%,-24%,nt,nt,-16%
NS(=O)(=O)c1ccc(N/N=C/c2ccccc2C(=O)O)c([N+](=O)[O-])c1,?,-6%,-3%,-3%,9%
CCC(C)NC(=O)Cn1c(=O)n(Cc2ccc(C(=O)NCCCOC)cc2)c(=O)c2ccccc21 (stereo not drawn),-1%,-5%,nt,nt,5%
CCOC(=O)c1c(CSc2ccccc2)n(C)c2ccc(O)c(CN3CCOCC3)c12,?,-25%,-1%,7.9µM*,5%
O=[N+]([O-])c1ccc(S(=O)(=O)Nc2ccc(-c3csc(-c4ccccc4)n3)cc2)cc1,?,8.9µM*[quencher],1%,-7%[46.1 µM],-7%
CC1CCN(S(=O)(=O)c2ccc3c(c2)oc(=O)n3CC(=O)N2CCCCC2)CC1,-1%,-5%,nt,nt,-1%
Cc1ccc(C)c(CN2C(=O)c3ccccc3S(=O)c3ccc(C(=O)N4CCN(c5ccccc5F)CC4)cc32)c1 (stereo not drawn),-8%,-13%,nt,nt,-5%
CC1=CC(=O)C=C(C)C1=NOC(=O)/C=C\c1ccccc1,16µM*,-17%,-2%,0%,?
C=CCSc1nnc2nc3[nH]c4c(C)cccc4c3nn12,16µM*,-15%,-1%,-6%[46.1 µM],8%
CCOC(=O)C1=C(C)N(c2ccc(OCC)cc2)C(=O)/C1=C\c1ccco1,14µM*,-22%,0%,-50%,?
O=C(CSc1nc2ccsc2c(=O)n1-c1ccc(Br)cc1)NCc1ccccc1,2%,-4%,nt,nt,-14%
CN1/C(=C\C(=S)NC(=O)c2cccc(Br)c2)C(C)(C)c2ccccc21,7.1µM*,9%,nt,-20%[46.1 µM],11%
COc1cccc(Oc2cn[nH]c2-c2ccc(O)cc2O)c1,-9%,?,-1%,-20%[46.1 µM],?
SMILES,Tau fibril ThT,Tau fluor counter,Luc counter,NPSR antagonist,Tau fibril FP
CCOC(=O)N1CCc2c(sc3c2c(=O)n(-c2ccc(CC)cc2)c(=O)n3CC(=O)c2ccc(F)cc2)C1,1%,-4%,nt,nt,-10%
CN1Cc2c(N3CCOCC3)nc3sc(C(=O)c4ccccc4)c(N)c3c2CC1(C)C,?,?,nt,13µM*,12%
C(=N\Nc1nc2ccccc2[nH]1)/c1cccc2cccnc12,4.5µM*,?,nt,?,8%
O=C(Nc1nc2ccc3ccccc3c2s1)c1ccc(N2CCCCC2)c([N+](=O)[O-])c1,4µM*,-19%,2%,-1%,3%
COc1ccc(CNC(=O)C(=O)NCC(c2ccco2)S(=O)(=O)c2ccc(Cl)cc2)cc1 (stereo not drawn),-2%,0%,nt,nt,?
Nc1ccc2ncccc2c1,16µM*,-21%,-5%,13%[46.1 µM],?
CCCN(CCC)CC(O)Cn1cc(/C=C/C(=O)c2ccc(OCC)cc2)c2ccccc21 (stereo not drawn),8.9µM*,?,nt,nt,0%
COc1ccccc1-c1noc(CCC(=O)Nc2ccc(C)cc2C)n1,-8%,-11%,nt,nt,?
COc1ccc(N=N/C(=C\O)C(=O)c2ccco2)cc1,8.9µM*,?,-8%,-58%,4%
COC(=O)c1ccc(/C=C/c2ccc3cccc(OC(C)=O)c3n2)cc1,5%,-4%,?,-3%,2%
CC(C)(C)OC(=O)N1CCC(c2c(C(=O)NCCc3ccccc3)cnn2-c2ccc(F)cc2)CC1,-17%,-18%,nt,nt,7%
O=C(COCc1cc(-c2cccs2)on1)NCc1ccc(F)cc1,-2%,-13%,nt,nt,-1%
COc1ccc(N=C2O/C(=C/c3sc(=S)n(CC4CCCO4)c3O)N=C2C#N)cc1 (stereo not drawn),10µM*,13µM*[quencher],nt,?,-12%
O=c1/c(=C\c2cccc(O)c2)sc2nc(-c3ccccc3)c(-c3ccccc3)n12,11µM*,?,nt,?,25µM*
COc1ccc(Nc2c(-c3ccc(C)o3)nc3cc(C)ccn23)cc1,?,?,nt,nt,-2%
COC(=O)c1cc(C)nc(Sc2ccccc2N)n1,28µM*,?,nt,-23%,?
NC1=CC(=O)c2cccc3cccc1c23,11µM*,?,-6%,-26%[46.1 µM],?
COC(=O)C1=C(C(=O)OC)SC(=C2C(=S)C(C)(C)N(C(=O)C(C)C)c3ccccc32)S1,1µM*,?,14%,10µM*,?
COc1ccc(CNC(=O)CCCn2nc(C)c3c(C)n(-c4ccccc4)nc3c2=O)cc1,2%,-3%,nt,nt,-1%
NNC(=O)COc1cccc(C(F)(F)F)c1,-16%,-11%,5%,11%,0%
COc1ccc2c(c1OC)C(=O)N1c3ccccc3N=C(c3ccc([N+](=O)[O-])cc3)CC21 (stereo not drawn),20µM*,-26%,1%,-22%[46.1 µM],?
O=C1CN(CC(=O)N2CCCCC2)c2ccccc2O1,28µM*,?,-4%,-10%[46.1 µM],?
CCCCCCCCCCCC(=O)c1c(O)cccc1O,?,13µM*[quencher],3%,-18%,?
Cc1ccc(S(=O)(=O)N[C@H]2COC(=O)[C@@H](Cc3ccccc3)NC(=O)[C@@H](C)COC(=O)C/C=C\[C@@H]2C)cc1,1%[11.5 µM],-4%[11.6 µM],nt,nt,-3%[11.6 µM]
